High-throughput results deposited in PubChem by several laboratories.
PP5 primary – PP5 (human) phosphatase inhibition; purified PP5c, OMFP substrate fluorescence; AID 1987; P53041; inhibition, % at 6.7 µM; hit rate 0.18% among 320,000;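 active = inhibition above the campaign's mean inhibition across all tested compounds plus 3 SD, cut at about 9.5% in these data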;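 also: 0% = DMSO only and 100% = 100 µM cantharidin control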
Target sequence (P53041 whole entry, looked up): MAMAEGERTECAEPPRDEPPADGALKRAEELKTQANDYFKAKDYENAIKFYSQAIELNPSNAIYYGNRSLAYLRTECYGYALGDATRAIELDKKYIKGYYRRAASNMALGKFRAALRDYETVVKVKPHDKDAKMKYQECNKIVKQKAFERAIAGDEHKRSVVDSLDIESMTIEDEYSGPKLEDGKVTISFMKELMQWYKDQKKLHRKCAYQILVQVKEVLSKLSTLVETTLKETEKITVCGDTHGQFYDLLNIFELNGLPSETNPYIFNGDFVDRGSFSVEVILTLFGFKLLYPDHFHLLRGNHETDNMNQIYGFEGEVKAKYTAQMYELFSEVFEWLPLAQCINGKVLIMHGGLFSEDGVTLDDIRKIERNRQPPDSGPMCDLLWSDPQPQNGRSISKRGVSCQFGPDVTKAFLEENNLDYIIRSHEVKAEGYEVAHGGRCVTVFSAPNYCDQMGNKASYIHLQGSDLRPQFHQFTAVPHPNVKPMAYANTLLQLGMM
PP1 inh – PP1-alpha (human) inhibition in PP5 counter-screen; hit rate 0.9% among 320,000; purified PP1alpha, OMFP fluorescence; AID 2235; P62136; inhibition, % at 6.7 µM;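 active = inhibition above the mean inhibition of all tested compounds plus 3 SD, computed separately for each screening campaign, cut at about 15% in these data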
CSC inhib – blocks cancer stem cells | cancer stem cell-like cells viability, luminescence | inhibition, % at 7.5 µM | hit rate 1.1% among 300,000; in the data active = inhibition above about 75%; inconclusive = no clear call, values can overlap the other calls; tested in HMLE shEcad cells
Calb FLC – affects C. albicans growth with fluconazole; C. albicans CaCi-2 (fluconazole-resistant clinical isolate) + fluconazole, Alamar Blue growth, 48 h; growth inhibition, % (test concentration not listed); hit rate 0.57% among 300,000;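 active = growth inhibition above about 58% in most replicates, limit read from the data, passing the limit was not always enough; inconclusive = exactly half the replicates above a set limit; inactive = most replicates below a set limit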;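 also: all wells also contain fluconazole at 8 µg/ml as a sub-toxic cotreatment; 0% = median of DMSO wells and 100% = median of geldanamycin control wells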
ALR H2O2 inh – inhibitors of human sulfhydryl oxidase ALR; inhibition, % (concentration not given with the values); P55789; AID 485317; hit rate 3.8% among 290,000; purified ALR, DTT oxidation, H2O2 HRP-luminol luminescence;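 active = mean replicate inhibition above about 79%, with every replicate also reaching it, limit read from the data; inconclusive = only one of the two criteria met; inactive = mean below limit and not every replicate reaching it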
An asterisk follows results filed as active; u = inconclusive; x = not tested or not shown. A selection: hits, their analogues and other compounds. The true share with any hit is near 5.4%.

SMILES | PP5 primary | PP1 inh | CSC inhib | Calb FLC | ALR H2O2 inh
CN1C(=O)Cc2cc(S(=O)(=O)N3CCOCC3)ccc21 | 1 | -2 | x | 8 | 7
CC(=O)Nc1ccc(N2C(=O)CSC2c2ccc(F)cc2)cc1 (centres undefined) | 1 | 2 | x | 7 | 99*
COc1cc(-c2oc3cc(O)cc(O)c3c(=O)c2O[C@@H]2O[C@H](COC3O[C@@H](C)[C@H](O)[C@@H](O)[C@H]3O)[C@@H](O)[C@H](O)[C@H]2O)ccc1O (some centres undefined) | x | x | -19 | x | 94*
O=c1cc(C(F)(F)F)nc(SCc2cccc3ccccc23)[nH]1 | 1 | 6 | 32 | 1 | 19
Fc1cccc(Cc2noc(CN3CCCCC3CCc3ccccn3)n2)c1 (centres undefined) | 2 | 3 | 12 | u | -3
NC(=O)c1c(NC(=O)c2c(F)cccc2F)sc2c1CCN(Cc1ccccc1)C2 | 2 | 7 | 26 | -7 | 6
S=c1[nH]nc(C2CCCCC2)n1/N=C/c1ccncc1 | 2 | 5 | 0 | 33 | -1
COCCNC(=O)CCCn1c(=O)c2ccccc2n(Cc2ccccc2C#N)c1=O | -2 | -4 | -7 | -5 | -6
Cc1ccc(S(=O)(=O)Nc2ccc(Nc3ccccc3)cc2)cc1 | 9 | 5 | -10 | 19 | 99*
Cc1nn(-c2ccccc2)c(C)c1/C=N/NC(=O)c1cc(-c2ccc(Cl)s2)[nH]n1 | 6 | -2 | 69 | 51 | -1
Cc1ccc(C(=O)NC(=S)NNC(=O)c2cccc([N+](=O)[O-])c2)cc1 | x | x | -9 | 10 | 99*
C/C(=N\NC(=O)c1cccc(N/N=C(\C)c2cc(O)ccc2O)c1)c1cc(O)ccc1O | -1 | 1 | 37 | 103* | u
CC1(c2nnc(Cc3ccccc3)o2)CC(c2ccc([N+](=O)[O-])cc2)=NO1 (centres undefined) | -6 | 8 | 18 | 18 | -4
Cc1cc(C)c(S(=O)(=O)c2ccccc2F)c(=O)[nH]1 | 0 | -3 | -13 | 5 | x
Cc1cc(C)cc(NC(=O)c2ccc([N+](=O)[O-])o2)c1 | x | x | x | -2 | x
Cc1ccc(SCC(=O)NC2CCS(=O)(=O)C2)cc1C (centres undefined) | -1 | -1 | x | x | 99*
COC(=O)c1cc(=O)n(Cc2cccs2)c(=Nc2ccc(F)cc2)s1 | 5 | 10 | 121* | -4 | 3
COC(=O)c1ccc(NC(=O)CN2C(=O)CNC2=O)cc1 | -1 | -2 | -2 | -12 | 13
O=C(CN1CCCC1)Nc1ccc(F)cc1 | -2 | -1 | -2 | 20 | -5
Cc1ccc(NC2CCCN(C(=O)c3cn(C)c4ccccc34)C2)cc1C (centres undefined) | 3 | -1 | 7 | 3 | 92*
O=S(=O)(c1ccccc1S(=O)(=O)N1CCCCC1)N1CCCCC1 | -2 | 0 | -10 | -7 | -3
COc1ccc(C)cc1S(=O)(=O)N(CC(=O)NCc1ccc(Cl)cc1)Cc1ccccc1 | 4 | 0 | 2 | 1 | -18
Cc1ccc(-n2nc3cc(C)c(N)cc3n2)cc1 | 4 | 5 | 12 | -12 | -7
O=C(CCc1ccccc1)N1CCN(c2ccc(F)cc2)CC1 | -1 | -5 | -3 | -7 | 86*
Cn1c(=O)c(-c2cccc(Cl)c2)c(O)c2ccccc21 | -1 | 2 | -4 | -16 | -1
SMILES | PP5 primary | PP1 inh | CSC inhib | Calb FLC | ALR H2O2 inh
Cc1cc2nc3ccc(N(C)C)cc3nc2cc1N | 1 | 1 | 24 | 2 | 92*
COc1cc(-c2cc(-c3ccccc3)nc(SCC(=O)O)c2C#N)cc(OC)c1OC | 0 | 3 | -23 | 4 | 6
CC12CN3CC(C)(CN(C1)C3c1ccc(Br)cc1O)C2 (centres undefined) | 1 | -3 | -2 | 8 | 99*
Cc1ccc(NC(=O)CN2C(=O)NC(C)(c3ccc(Cl)cc3)C2=O)cc1 (centres undefined) | 4 | 2 | 5 | 19 | 0
O=C(Nc1cccc(F)c1)c1ccccc1 | 0 | 1 | -12 | -22 | x
O=C(N/N=C/c1cn(-c2cccs2)nc1-c1ccccc1)c1ccccc1Br | 7 | 4 | 83* | 1 | -1
COc1ccc(N2C(=O)CSC2c2ccccc2)cc1 (centres undefined) | 4 | -2 | -7 | -3 | 97*
O=S(=O)(c1cccc2cccnc12)N1CCOCC1 | 4 | -3 | -11 | -5 | -5
CC(C)Cc1nc2n[nH]c(N)c2c2c1CCC2 | 1 | -1 | 42 | 4 | 4
CCCCn1c(-c2ccc(C(C)(C)C)cc2)nc2cc3[nH]c(=O)c(C(C)C)nc3cc21 | 1 | 7 | 10 | 4 | -13
O=C(CSCc1ccccc1)Nc1cccc(C(=O)Nc2ccccc2C(=O)O)c1 | 1 | 4 | x | 23 | 98*
Fc1ccc(NC(=S)N2CCCc3ccccc32)cc1 | 2 | -5 | 12 | -17 | 89*
